Source: PubChem (National Center for Advancing Translational Sciences (NCATS))
The list is not random: actives were taken first. Their share in the collection is about 7.5%.
KinaseGlo FLuc: Kinase-Glo luciferase inhibition (counter-screen); 0.28% of 200,000 active; AID 1379; Potency, µM (doses to about 38.3 µM), actives largely listed as inhibitors; Q27757; Kinase-Glo luciferase, ATP luminescence, 8 min; further: nearly all actives have a fitted effect of over 60% in size
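Kinase-Glo luciferase light output from ATP and luciferin was measured with 10 uM ATP, within the enzyme's linear range. Buffer: 50 mM imidazole pH 7.2, 50 mM KCl, 7 mM MgCl2, 0.01% Tween 20, 0.05% BSA; luminescence read after 8 min at ambient temperature.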
Rab9 promoter act: Rab9 promoter activation; Huh7 Rab9 promoter-luciferase reporter, luminescence, 24 h; Potency, µM (titrated, usually from 9.22 µM), most hits filed as activators; 2.8% of 320,000 active; AID 485297; further: nearly all actives have a fitted effect of over 60% in size
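Quantitative HTS format; Huh7 Rab9-luciferase reporter cells (1500/well) receive compound 2 h post-plating, incubate 24 h at 37 °C, then get luciferase reagent for 10 min before luminescence reading.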
SMN2 splice up: enhancers of SMN2 splice variant expression | HEK293 SMN2-luciferase splicing reporter, luminescence, 30-36 h | 2.8% of 210,000 active | Potency, µM (doses to about 46.1 µM), most hits filed as activators; further: nearly all actives have a fitted effect of over 55% in size
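HEK293 cells carry an SMN2 […]–luciferase reporter in which exon 7 inclusion puts luciferase in frame. Cells were plated 10-12 h before compound addition, then incubated 30-36 h at 37C. ONE-Glo luminescence was read; sodium butyrate at 4.5 mM final served as control.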
FLuc counter: firefly luciferase modulation, counter-screen for miR-21 project; 6.9% of 360,000 active; Potency, µM (doses to about 57.5 µM), most hits filed as inhibitors; purified FLuc, Km substrates, luminescence inhibition; further: nearly all actives have a fitted effect of over 55% in size
Target sequence (P08659 whole entry, looked up): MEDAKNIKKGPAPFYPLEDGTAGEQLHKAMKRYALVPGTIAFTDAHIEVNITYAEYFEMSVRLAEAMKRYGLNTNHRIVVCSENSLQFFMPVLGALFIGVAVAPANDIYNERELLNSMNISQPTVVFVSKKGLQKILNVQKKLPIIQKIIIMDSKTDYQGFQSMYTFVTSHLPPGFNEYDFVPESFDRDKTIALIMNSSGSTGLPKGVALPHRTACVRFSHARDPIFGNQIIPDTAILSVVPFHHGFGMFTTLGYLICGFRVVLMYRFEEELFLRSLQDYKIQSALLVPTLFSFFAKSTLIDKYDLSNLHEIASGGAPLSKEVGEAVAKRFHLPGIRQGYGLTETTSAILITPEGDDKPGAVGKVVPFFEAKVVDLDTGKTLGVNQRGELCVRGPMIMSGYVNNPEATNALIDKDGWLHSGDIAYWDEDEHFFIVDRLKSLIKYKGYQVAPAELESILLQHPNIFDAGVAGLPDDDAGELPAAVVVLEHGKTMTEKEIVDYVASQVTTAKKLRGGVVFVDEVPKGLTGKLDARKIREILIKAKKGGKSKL
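Purified P. pyralis luciferase, 10 nM final, with Km-level 10 uM D-luciferin and 10 uM ATP in 50 mM Tris acetate pH 7.5, 10 mM Mg acetate, 0.01% Tween-20, 0.05% BSA; 6-point qHTS titration about 60 µM downward; luminescence read.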
NPC1 promoter act: activators of NPC1 promoter. Huh7 NPC1 promoter luciferase reporter, 24 h. Potency, µM (titrated, usually from 9.22 µM), most hits filed as activators. 2.4% of 320,000 active. AID 485313; further: nearly all actives have a fitted effect of over 60% in size
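Stable NPC1-promoter luciferase Huh7 line; cpd (DMSO) 24 h, 37 °C, 5% CO2; Amplite luciferase reagent 10 min RT; luminescence readout. qHTS format.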
ELG1 genotoxic: inducers of genotoxicity in HEK293T ELG1-luciferase cells | Potency, µM (titrated, usually from 46 µM), hits mostly activators | HEK293T ELG1-luciferase reporter, luminescence, 16 h | AID 504466 | 1.3% of 330,000 active; further: nearly all actives have a fitted effect of over 60% in size
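Genotoxic stress is detected as increased luminescence from luciferase-tagged ELG1 in HEK293T cells, measured with ONE-Glo after a 16 hr treatment at 37 °C.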
A number is an active result; - = inactive; ? = inconclusive; . = no result shown; [ ] = another dose, or the depositor's remark. The call rests on the fitted dose curve; in most records, active means well fitted curve in the direction sought with a large enough effect; inconclusive means small, poorly fitted or top-dose-only effect, or another doubt; inactive means no such curve, though single readings can be large; an effect the other way counts as inactive or inconclusive.

SMILES | KinaseGlo FLuc | Rab9 promoter act | SMN2 splice up | FLuc counter | NPC1 promoter act | ELG1 genotoxic
O=C1/C(=C/c2cccnc2)Sc2ccccc21 | - | - | - | 9.53µM | - | -
Cc1ccc(NC(=O)CCCNC(=O)c2ccc(Cl)cc2)nc1 | . | - | . | ? | - | ?
COc1ccc(Nc2nc(-c3sc(C)nc3C)cs2)cc1 | . | - | . | 15µM | - | -
COc1cc(/C=C2/SC(=S)N(CC(=O)O)C2=O)ccc1OC(=O)c1ccco1 | . | - | . | 7.6µM | - | -
C[C@H]1CN=C(N(C)C)N1CC1CCC(C(C)(C)C)CC1 (some centres not stated) | . | - | . | - | - | -
O=C(CSc1cn(CCNC(=O)c2ccccc2F)c2ccccc12)Nc1ccc(F)cc1 | . | . | - | - | . | .
CCOC(=O)c1ccc(CC(=O)c2ccc(O)cc2O)o1 | - | - | - | - | - | -
Cc1cc(-c2ccccc2)nc(N/N=C/c2ccco2)n1 | - | ? | - | 12µM | ? | -
COc1cc(NC(=O)c2cc3c(=O)n(Cc4ccco4)ccc3nc2C)cc(OC)c1OC | . | . | . | - | . | .
COc1cccc(NC(=O)CSc2nnc(COc3ccc4c(c3)CCCC4)o2)c1 | - | - | - | 21µM | - | -
CC(C)CN(CC(C)C)C(=O)c1cc2c(=O)n3ccccc3nc2s1 | . | - | . | - | - | -
COc1ccccc1NC(=O)CSc1ccc(-c2ccc(-n3cccn3)cc2)nn1 | . | - | . | 1.51µM | - | -
O=C(NCCCN1CCCC1=O)c1cc2c(s1)CCCCC2 | . | ? | . | 16.9µM | - | ?
CN(C)c1ccc(C(O)Cc2nc3ccccc3n2C)cc1 (configuration not stated) | . | ? | . | ? | ? | 4.6µM
CCOc1ccc(C(=O)NC2CC(=O)N(c3ccc4c(c3)OCCO4)C2)cc1 (configuration not stated) | . | - | . | - | - | -
COc1cccc(-c2nccc(-n3ccnc3)n2)c1 | - | . | 13µM | . | . | .
CCn1c(=O)cc(OCC(=O)NCCCN2CCC(C)CC2)c2ccccc21 | - | - | - | - | - | 16µM
CC(C)CC1NC(=O)c2cc(Cl)ccc2-n2c1nc1ccc(F)cc1c2=O (configuration not stated) | . | . | . | . | . | -
Cc1ccc(C)c(N2CCN(C(=O)Cn3c(C)c4cnn(-c5ccccc5)c(=O)c4c3C)CC2)c1 | . | . | - | - | . | .
Clc1cccc(CNc2cc(-c3ccccc3)nc3nncn23)c1 | . | . | - | - | . | .
O=C(NCCCN1CCN(c2ccccc2F)CC1)c1ccc2nc(CCc3ccccc3)oc2c1 | . | . | . | - | . | .
Cc1ccn2cc(-c3ccc(NS(=O)(=O)c4ccccc4)cc3)nc2c1 | - | - | - | ? | - | -
COc1ccc(-c2cc3cccc(OC)c3oc2=O)cc1 | . | 0.5µM | . | 0.6µM | 0.45µM | ?
Cc1cc(C)cc(OCC(=O)N(Cc2ccco2)Cc2ccccc2Cl)c1 | . | . | - | - | . | .
COc1ccc(OCC(=O)Nc2ccc3c(c2)N(C)C(=O)c2ccccc2S3)cc1 | . | . | . | - | . | .
SMILES | KinaseGlo FLuc | Rab9 promoter act | SMN2 splice up | FLuc counter | NPC1 promoter act | ELG1 genotoxic
CCOC(=O)CN(C)C(=O)CCc1nnc(-c2ccc(-c3ccccc3)cc2)o1 | . | - | . | ? | - | -
C/C(=N\NC(=O)c1ccccc1C)c1cccnc1 | . | - | . | ? | - | -
Cc1ccc(O)c(NC(=O)COCc2cc(-c3ccco3)on2)c1 | . | . | . | - | . | .
CCOc1cc(/C=C2/SC(=S)N(CC(=O)O)C2=O)ccc1OC(=O)c1cccs1 | . | - | . | 17µM | - | -
COc1ccc2c(c1)CCc1c(C(=O)NCc3ccco3)noc1-2 | - | 1.58µM | 7.08µM | 7.57µM | 3.55µM | ?
COc1ccccc1NC(=O)c1c(O)c2ccccc2[nH]c1=O | . | ? | . | ? | 1.3µM | -
Cc1cc(/C=N/Nc2ccc([N+](=O)[O-])cn2)c(C)n1-c1ccc(C(=O)O)cc1 | - | - | - | ? | - | -
CCOC(=O)c1ccc(NC(=O)/C=C/c2cccs2)cc1 | - | ? | ? | 11µM | ? | -
CCNc1nc2ccccc2[nH]1 | - | - | - | - | - | -
CC1CCc2sc(C(=O)NNC(=S)NCC3CCCO3)cc2C1 (configuration not stated) | . | - | . | - | - | -
Cc1ccc(NC(=O)Cn2nnc(-c3nc(-c4ccncc4)no3)c2N)c(C)c1 | . | . | . | - | . | .
CCN1CCN(C(c2ccc(C)cc2)c2sc3nc(-c4ccco4)nn3c2O)CC1 (configuration not stated) | . | . | . | - | . | .
O=C(c1ccco1)N1CCN(C(=O)c2ccc(-c3ccc(Cl)cc3)o2)CC1 | . | - | . | 17µM | - | -
CC(=O)N1CCN(C(=S)c2ccc(-c3ccc(Cl)cc3)o2)CC1 | . | - | . | ? | - | -
O=C(Nc1ccc(Cl)cc1)N1CC=CCC1 | - | ? | - | 17µM | ? | -
Cn1c(=O)cc(SCC(=O)NCCc2ccc(Cl)cc2)c2cc(Cl)ccc21 | . | . | - | - | . | .
CN(C)/N=C/C=C1\CCC/C(=C/c2cccs2)C1=O | . | 3.2µM | . | 0.85µM | ? | ?
COCCCNc1ncnc2c1nnn2C | . | . | . | - | . | .
CCCCN1CC(COCc2ccccc2)Oc2ccccc2S1(=O)=O (configuration not stated) | . | . | . | . | . | -
C=CCNC(=O)NC(=O)COC(=O)CCCSc1nc2ccccc2[nH]1 | - | - | - | - | - | -
Cc1cc(/C=N/O)c(C)n1-c1ccccc1 | - | - | -[1.84 µM] | 16.9µM | - | -
CCn1cc(C(=O)OCc2ccccc2)c(=O)c2ccc(C)nc21 | - | - | - | - | - | -
Cc1cc(C)nc(Nc2cccc3ccccc23)n1 | . | - | . | - | - | -
CCC(=O)Nc1cccc(-c2cn3cccc(C)c3n2)c1 | . | ? | . | 7.6µM | ? | -
COc1ccc(OC)c(CNS(=O)(=O)c2c(C(=O)N3CCC(C)CC3)c(C)n(C)c2C)c1 | . | . | . | - | . | .
SMILES | KinaseGlo FLuc | Rab9 promoter act | SMN2 splice up | FLuc counter | NPC1 promoter act | ELG1 genotoxic
Cc1c(Cl)c([N+](=O)[O-])nn1Cc1ccc(C(=O)N/N=C\c2cccc(Br)c2)o1 | - | - | - | 7.6µM | - | -
O=C(O)c1ccc(/C=N/Nc2cccc(C(F)(F)F)c2)cc1 | - | 2.51µM | 10µM | 21.3µM | 2.82µM | ?
O=C(O)c1cccc(NC(=S)NC(=O)c2ccc(-c3ccccc3)cc2)c1 | - | ? | 3.2µM | 1.1µM | 0.35µM | ?
Cc1ccc(C(=O)Nc2ccc3ccccc3n2)cc1 | . | 0.631µM | . | 1.69µM | 3.16µM | ?
O=C(c1c(Cl)nc2sccn12)N(C(=O)c1c(Cl)nc2sccn12)c1ccc(Cl)cn1 | - | - | 13µM | - | - | 3.7µM
CC(C)Oc1ccc(-c2nc(NCC3CCCO3)c3ccccc3n2)cc1 (configuration not stated) | . | - | . | 9.5µM | - | -
